Test [1] relates to Plasmodium falciparum Sir2 (PF13_0152, Sir2A). The test can be described thus: Plasmodium falciparum Sir2A binding compounds – biochemical, small-molecule microarray, 635 nm fluorescence, primary screen (AID 1098).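 Further: score merges spot fluorescence intensity with its signal-to-noise ratio.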 The following applies: fluorescence 635 nm, higher = more signal.
A short description of test [2]: probe aDKK1 binding to arrayed compounds – biochemical, biotinylated probe, 635/667 nm fluorescence, primary screen (AID 1099).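 Further: score merges 667nm spot fluorescence with signal to noise across triplicate slides.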 The following applies: small-molecule microarray, higher = more signal.
A short description of test [3]: probe aCHRDL2 binding to arrayed compounds – biochemical, biotinylated probe, 635/667 nm fluorescence, primary screen (AID 1100). The following applies: small-molecule microarray, higher = more signal.
Test [4] can be described thus: change in splice reporter luminescence, either direction, cell-based, HEK293, spliceosome inhibition project, primary screen (AID 1101).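 Further: HEK293 cells carrying a splicing-competent luciferase reporter gene; test concentration not given here.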 The following applies: HEK293 splicing luciferase reporter, 24 h, higher = more signal, called active from +8 up or from −8 down. (In general: A reporter such as luciferase makes a cellular process visible.)
In test [5] the target is Fibroblast growth factor 10 (Homo sapiens) (UniProt O15520). The test can be described thus: compounds binding fibroblast growth factor 10 – biochemical, small-molecule microarray, 635 nm fluorescence, primary screen (AID 1102). The following applies: FGF10 binding, fluorescence 635 nm, higher = more signal.
In test [6] the test system is glycogen synthase kinase-3 (GSK3A per assay name; protocol says GSK3B). The test can be described thus: compounds binding glycogen synthase kinase-3 – biochemical, small-molecule microarray, 635 nm fluorescence, GSK3A, primary screen (AID 1103). Further: the record names both GSK3A and GSK3B. The following applies: fluorescence 635 nm, higher = more signal.
Test [7] addresses Epidermal growth factor receptor (Homo sapiens) (UniProt P00533). The test is described as follows: compounds binding epidermal growth factor receptor – biochemical, small-molecule microarray, 635 nm fluorescence, primary screen (AID 1104).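 Further: score merges 667 nm emission intensity with spot signal to noise over triplicate slides.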 The following applies: EGFR binding, higher = more signal.
The target of test [8] is Follistatin-related protein 3 (Homo sapiens) (UniProt O95633). The test can be described thus: compounds binding follistatin-related protein 3 – biochemical, small-molecule microarray, 635 nm fluorescence, primary screen (AID 1105).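 Further: score merges emission near 667 nm and signal to noise per printed spot across three slides.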 The following applies: FSTL3 binding, higher = more signal.
The target in test [9] is Dickkopf-related protein 1 (Homo sapiens) (UniProt O94907). The test is described as follows: small molecules binding DKK1 protein – biochemical, small-molecule microarray, 635 nm fluorescence scan, primary screen (AID 1106).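 Further: score merges emission near 667 nm with signal to noise over three replicate slides.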 The following applies: higher = more signal.
Test [10] relates to Inhibin beta A chain (activin A). The test can be described thus: small molecules binding activin A – biochemical, small-molecule microarray, 635 nm fluorescence scan, primary screen (AID 1107).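 Further: mouse activin A protein probed at 4.33 µg/mL on printed slides; score merges bound-protein fluorescence near 667 nm with spot signal-to-noise.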 The following applies: INHBA, higher = more signal.
Test [11] concerns Human papillomavirus type 1a protein E7 (residues 44-93). The test can be described thus: small molecules binding HPV E7 44-93 – biochemical, small-molecule microarray, residues 44-93, 635 nm fluorescence, primary screen (AID 1108).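 Further: E7 fragment applied at 1 µg/mL in TBST for 1 h at 4 C; score combines spot fluorescence with its signal to noise ratio.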 The following applies: fluorescence 635 nm, higher = more signal.
Test [12] is described as follows: hepatitis C replication reporter changes, two-sided – Huh7 cells, luciferase reporter, HCV replication inhibitor project, primary screen (AID 1109).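 Further: huh7 hepatoma cells harbouring a luciferase neomycin HCV replicon reporter; luciferase luminescence as measure of HCV replicon replication; test concentration not given here.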 The following applies: Huh7 HCV replicon luciferase reporter, 48 h; higher = more signal.
The target of test [13] is Left-right determination factor 2 (Homo sapiens) (UniProt O00292). The test can be described thus: small molecules binding LEFTY2 protein – biochemical, small-molecule microarray, 635 nm fluorescence scan, primary screen (AID 1110). The following applies: higher = more signal.
Test [14] concerns the target Calmodulin-1 (Homo sapiens) (UniProt P0DP23). The test can be described thus: small molecules binding calmodulin-1 with EGTA – biochemical, small-molecule microarray, Cy5-labelled CALM1, profiling panel (AID 1111).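 Further: labelled calmodulin applied in Tris saline Tween buffer holding calcium plus EGTA and DTT.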 The following applies: Cy5-CALM1 binding fluorescence, higher = more signal.
Test [15] has the same target. The test is described as follows: small molecules binding Ca-loaded calmodulin-1 – biochemical, small-molecule microarray, Cy5-labelled CALM1, plus calcium, artefact control for SMM control-protein annotation, profiling panel (AID 1112).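 Further: score merges spot fluorescence with signal to noise from triplicate slides.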 The following applies: Cy5-CALM1 binding fluorescence, higher = more signal.
Test [16] is described as follows: probe aWnt5a binding to arrayed compounds – biochemical, biotinylated probe, 635/667 nm fluorescence, primary screen (AID 1113).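 Further: score merges 667 nm fluorescence intensity with signal-to-noise per printed feature.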 The following applies: small-molecule microarray, higher = more signal.
The nature of test [17]: probe aShh binding to arrayed compounds – biochemical, biotinylated probe, 635/667 nm fluorescence, primary screen (AID 1114).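 Further: probe is biotin-labelled aShh protein from a stem cell growth factor screen; measures binding of labelled protein to compounds printed on the slide; score merges feature fluorescence at 667 nm with signal-to-noise.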 The following applies: small-molecule microarray, higher = more signal.
Test [18] can be described thus: probe aNog binding to arrayed compounds – biochemical, biotinylated probe, 635/667 nm fluorescence, primary screen (AID 1115).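 Further: probe is biotinylated aNog protein used at 0.15 µg/mL for 1 h at 4 C; z-score combines 667 nm fluorescence of each spot with its signal to noise.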 The following applies: small-molecule microarray, higher = more signal.
For test [19], the target named is Torsin-1A-interacting protein 1 (Homo sapiens) (UniProt Q5JTV8). The test is described as follows: compound microarray binding of lysate hLAP1 – cell lysate, small-molecule microarray, COS7 lysate, 635/667 nm fluorescence, primary screen (AID 1116). The following applies: 635 nm fluorescence, higher = more signal.
Test [20] has as its target Alpha-bungarotoxin (Bungarus multicinctus) (UniProt P60615). The test can be described thus: compounds binding labelled alpha-BTX control protein – biochemical, small-molecule microarray, Alexa647 label, 635/667 nm fluorescence, artefact control for SMM control protein annotation, profiling panel (AID 1117). The following applies: alpha-BTX-A647 binding fluorescence, higher = more signal.

In PubChem BioAssay one finds composite z-score and z-score data, which are given here for six compounds.

Molecules are shown by their SMILES. The source made the active and inactive calls.

Alpha-bungarotoxin (Bungarus multicinctus), sequence (P60615 whole entry, looked up): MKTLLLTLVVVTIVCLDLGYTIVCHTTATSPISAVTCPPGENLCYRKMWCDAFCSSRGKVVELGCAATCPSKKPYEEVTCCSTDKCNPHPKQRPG
Fibroblast growth factor 10 (Homo sapiens), sequence (O15520 whole entry, looked up): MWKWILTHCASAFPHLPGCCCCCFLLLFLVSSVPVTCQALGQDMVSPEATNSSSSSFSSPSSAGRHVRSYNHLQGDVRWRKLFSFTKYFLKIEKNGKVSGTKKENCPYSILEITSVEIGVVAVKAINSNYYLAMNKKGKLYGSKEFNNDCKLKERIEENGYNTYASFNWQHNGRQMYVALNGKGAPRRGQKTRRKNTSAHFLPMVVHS
Follistatin-related protein 3 (Homo sapiens), sequence (O95633 whole entry, looked up): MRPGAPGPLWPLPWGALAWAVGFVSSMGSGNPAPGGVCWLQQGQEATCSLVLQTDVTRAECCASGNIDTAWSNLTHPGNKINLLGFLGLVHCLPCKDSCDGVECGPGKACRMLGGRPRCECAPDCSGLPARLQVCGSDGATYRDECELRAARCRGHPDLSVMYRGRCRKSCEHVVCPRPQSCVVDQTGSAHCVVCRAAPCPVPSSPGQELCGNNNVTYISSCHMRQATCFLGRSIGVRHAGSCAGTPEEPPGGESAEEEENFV
Torsin-1A-interacting protein 1 (Homo sapiens), sequence (Q5JTV8 whole entry, looked up): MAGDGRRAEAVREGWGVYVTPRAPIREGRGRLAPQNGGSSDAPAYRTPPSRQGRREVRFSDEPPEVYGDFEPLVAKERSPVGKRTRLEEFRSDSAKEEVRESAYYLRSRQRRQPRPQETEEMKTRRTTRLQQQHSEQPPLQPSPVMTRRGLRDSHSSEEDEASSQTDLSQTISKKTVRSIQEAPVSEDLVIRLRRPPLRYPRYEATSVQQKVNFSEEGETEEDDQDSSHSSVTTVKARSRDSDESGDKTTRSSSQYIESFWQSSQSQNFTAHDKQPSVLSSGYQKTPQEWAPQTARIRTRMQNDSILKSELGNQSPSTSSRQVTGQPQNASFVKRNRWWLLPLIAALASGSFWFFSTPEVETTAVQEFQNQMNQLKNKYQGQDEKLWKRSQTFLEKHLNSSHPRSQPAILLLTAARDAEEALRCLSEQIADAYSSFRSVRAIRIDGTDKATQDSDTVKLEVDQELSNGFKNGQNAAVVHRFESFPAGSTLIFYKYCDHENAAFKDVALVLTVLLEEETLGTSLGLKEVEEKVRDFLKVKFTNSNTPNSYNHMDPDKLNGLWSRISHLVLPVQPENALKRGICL
Epidermal growth factor receptor (Homo sapiens), sequence (P00533 whole entry, looked up): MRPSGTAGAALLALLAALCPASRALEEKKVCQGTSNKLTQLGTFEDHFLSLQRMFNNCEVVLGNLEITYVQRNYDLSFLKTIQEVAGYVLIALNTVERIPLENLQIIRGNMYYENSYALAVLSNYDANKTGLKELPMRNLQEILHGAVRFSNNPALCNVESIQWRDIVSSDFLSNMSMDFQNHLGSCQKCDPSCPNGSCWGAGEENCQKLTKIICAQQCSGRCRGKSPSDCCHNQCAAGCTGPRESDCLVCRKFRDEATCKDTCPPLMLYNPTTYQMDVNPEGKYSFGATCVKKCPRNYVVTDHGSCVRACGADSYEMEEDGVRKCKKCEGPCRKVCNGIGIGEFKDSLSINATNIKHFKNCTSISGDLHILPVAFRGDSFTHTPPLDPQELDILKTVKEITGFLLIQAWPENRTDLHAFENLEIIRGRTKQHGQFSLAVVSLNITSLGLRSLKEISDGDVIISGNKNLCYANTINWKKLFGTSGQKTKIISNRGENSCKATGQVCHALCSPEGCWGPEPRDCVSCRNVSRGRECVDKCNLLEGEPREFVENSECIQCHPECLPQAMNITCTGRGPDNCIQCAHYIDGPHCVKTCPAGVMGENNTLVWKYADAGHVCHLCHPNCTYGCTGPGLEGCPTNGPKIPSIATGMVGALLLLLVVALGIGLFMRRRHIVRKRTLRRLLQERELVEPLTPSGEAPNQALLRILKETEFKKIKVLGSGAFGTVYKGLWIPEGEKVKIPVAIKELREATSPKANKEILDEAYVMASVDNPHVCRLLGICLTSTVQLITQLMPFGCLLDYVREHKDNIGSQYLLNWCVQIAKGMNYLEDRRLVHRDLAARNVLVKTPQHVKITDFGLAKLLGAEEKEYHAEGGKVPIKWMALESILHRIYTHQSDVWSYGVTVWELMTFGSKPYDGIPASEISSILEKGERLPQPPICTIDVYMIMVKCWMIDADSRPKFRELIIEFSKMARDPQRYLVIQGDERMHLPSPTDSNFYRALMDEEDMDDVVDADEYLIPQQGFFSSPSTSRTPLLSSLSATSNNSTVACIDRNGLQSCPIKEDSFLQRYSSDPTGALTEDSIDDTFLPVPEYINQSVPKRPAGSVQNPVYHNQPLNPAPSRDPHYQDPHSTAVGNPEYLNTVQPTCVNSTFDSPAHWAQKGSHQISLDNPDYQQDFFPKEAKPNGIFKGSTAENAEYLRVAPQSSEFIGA
Dickkopf-related protein 1 (Homo sapiens), sequence (O94907 whole entry, looked up): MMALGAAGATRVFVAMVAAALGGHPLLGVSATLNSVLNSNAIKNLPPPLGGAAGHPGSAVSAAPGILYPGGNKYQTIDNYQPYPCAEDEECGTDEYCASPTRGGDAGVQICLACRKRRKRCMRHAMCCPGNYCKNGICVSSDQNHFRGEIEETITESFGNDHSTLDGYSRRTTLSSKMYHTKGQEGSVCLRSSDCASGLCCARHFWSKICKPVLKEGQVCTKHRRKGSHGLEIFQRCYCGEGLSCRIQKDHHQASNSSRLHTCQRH
Left-right determination factor 2 (Homo sapiens), sequence (O00292 whole entry, looked up): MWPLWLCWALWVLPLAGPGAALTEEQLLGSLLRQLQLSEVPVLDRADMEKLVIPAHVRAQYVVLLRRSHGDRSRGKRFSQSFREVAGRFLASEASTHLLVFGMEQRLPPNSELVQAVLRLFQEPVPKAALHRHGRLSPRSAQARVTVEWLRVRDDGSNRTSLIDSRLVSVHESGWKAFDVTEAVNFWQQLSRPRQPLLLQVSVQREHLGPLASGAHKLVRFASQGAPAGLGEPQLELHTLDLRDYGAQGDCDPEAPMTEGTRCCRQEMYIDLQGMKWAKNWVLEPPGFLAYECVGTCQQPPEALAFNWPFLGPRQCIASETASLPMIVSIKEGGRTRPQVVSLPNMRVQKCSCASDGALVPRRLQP

`COC(=O)[C@@]1(Cc2ccccc2CN=[N+]=[N-])N=C(c2ccc(OCCCO)cc2)O[C@H]1c1ccccc1`: the composite z-score in [1] was 1.13; in test [2] it was 0.789; in test [3], 0.966; in [5], -0.438; in test [6] it was -0.0487; in [7], -0.0819. Besides, the composite z-score is -0.153 in [8]; -0.459 in [9]; 1.13 in [10]; 0.155 in [11]; -0.59 in test [13]; -0.426 in test [14]. For the same compound, the composite z-score in [15] was 0.161; in test [16] it was 0.0101; in test [17], -0.0375; in test [18], 1.48; in test [19], 1.42; in test [20], 0.779. In addition, the figures for the z-score in test [4] and in [12] were 0.31 (inactive) and -3.09, respectively.
On to `CN1C(=O)C2C(C1=O)C1C=C(CCCO)C2C(C2CC2)N1Cc1cc2c(cc1Br)OCO2` (stereo not given), for which the composite z-score in test [1] is 0.553; in test [2], -0.272; in test [3], 0.288; in [5], 0.357; in [6] it was 0.963; in test [7], -0.0564. The composite z-score in [8] is -0.0617; in test [9], 0.107; in [10], 1.36; in test [11], 0.295; in test [13], 0.285; in test [14], 0.508. Moreover, the composite z-score in test [15] is 0.724; in test [16] it was -0.0462; in [17], 0.0893; in [18], 1.21; in [19] it was 1.33; in test [20], 1.58. Besides, the results for the z-score in [4] and in test [12] were -0.0854 (inactive) and -0.734, respectively.
As to `O=C1C2C=CC(C(O)c3ccc(I)cc3)N(Nc3ccccc3)C2C(=O)N1c1ccccc1` (stereo not given), the composite z-score in test [1] was determined as 1.1; in test [2], 1.06; in test [3], 1.21; in [5], 0.455; in test [6] it was 1.29; in test [7], 0.0244. Further, the composite z-score in test [8] was 0.859; in [9], 0.263; in test [10] it was 1.06; in test [11], 0.898; in test [13] it was 0.0988; in test [14], 2.51. For the same compound, the composite z-score was 1.2 in test [15]; -0.0399 in test [16]; 0.184 in test [17]; 1.4 in [18]; 1.83 in [19]; 1.71 in test [20]. Also, the results for the z-score in [4] and in test [12] were 0.189 (inactive) and 0.0376, respectively.
As for `CC(=O)N1CC(C(O)C2C=CC3C(=O)NC(=O)C3N2Nc2ccc(Cl)cc2Cl)c2ccccc21` (stereo not given), the composite z-score in test [1] was 0.669; in test [2], 1.95; in test [3] it was 1.07; in test [5], 0.693; in test [6] it was -0.28; in test [7], -0.105. Besides, the composite z-score in test [8] was 0.797; in test [9] it was 0.0106; in test [10], 1.19; in test [11], 0.759; in test [13] it was -0.138; in [14], 1.18. Besides, the composite z-score was 0.789 in test [15]; 0.0437 in test [16]; 0.806 in test [17]; 1.5 in [18]; 0.033 in test [19]; 0.869 in test [20]. For the same compound, the z-score in test [4] is 0.622 (inactive); in test [12] it was -0.819.
Regarding `Cc1ccc(S[C@]2(C(=O)NCc3ccccc3)CC(=O)N(Cc3cc(C(F)(F)F)cc(C(F)(F)F)c3)[C@@H]2c2ccc(CO)cc2I)cc1`, the composite z-score is -0.466 in test [1]; 0.664 in [2]; 1.22 in test [3]; -1.31 in test [5]; -0.714 in test [6]; -1.78 in test [7]. The composite z-score in [8] is -0.203; in test [9], -1.54; in [10], 1.02; in test [11] it was -0.262; in [13], -1.24; in [14], -0.36. Further, the composite z-score is 0.585 in test [15]; -0.228 in test [16]; -0.319 in test [17]; -0.216 in test [18]; 0.0893 in [19]; -1.05 in [20]. Further, the z-score in test [4] is -1.21 (inactive); in [12] it was -0.861.
In the case of `CO[C@H]1O[C@H](CO)[C@@H](OC(=O)CCc2ccccc2)[C@H](OC(=O)c2cc3ccccc3[nH]2)[C@H]1OC(=O)c1cc2ccccc2[nH]1`, the composite z-score in test [1] was 0.757; in test [2], -0.118; in [3] it was -0.0052; in [5] it was 1.27; in [6], 0.828; in [7], 0.543. The composite z-score was 0.847 in [8]; 0.777 in test [9]; -0.108 in test [10]; 1.34 in test [11]; 0.817 in [13]; 1.65 in [14]. Further, the composite z-score in [15] is 0.193; in test [16] it was 0.055; in test [17], -0.138; in [18], 0.248; in test [19] it was 1.21; in test [20], 0.889. For the same compound, the z-score was -0.766 (inactive) in test [4] and -3.2 in [12].
